# Hits are enriched below; roughly 2.9% of the tested compounds scored in any of these assays.
# Wnt bcat act: Wnt/beta-catenin pathway activation. AID 743398. actives 1.2% (n = 300,000). Wnt/beta-catenin reporter cell assay, activator, plate reader. activation, % at 9.35 µM; in the data active = activation above about 30%, passing the limit was not always enough;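 also: 0% = neutral control wells and 100% = positive control wells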
# NSD2 HMT inh: inhibitors of human histone methyltransferase NSD2; O96028; NSD2 peptide methylation, AlphaScreen, 120 min; inhibition, % at 12.5 µM; actives 0.54% (n = 310,000); AID 743445; in the data active = inhibition above about 50%
# Target sequence (O96028 whole entry, looked up): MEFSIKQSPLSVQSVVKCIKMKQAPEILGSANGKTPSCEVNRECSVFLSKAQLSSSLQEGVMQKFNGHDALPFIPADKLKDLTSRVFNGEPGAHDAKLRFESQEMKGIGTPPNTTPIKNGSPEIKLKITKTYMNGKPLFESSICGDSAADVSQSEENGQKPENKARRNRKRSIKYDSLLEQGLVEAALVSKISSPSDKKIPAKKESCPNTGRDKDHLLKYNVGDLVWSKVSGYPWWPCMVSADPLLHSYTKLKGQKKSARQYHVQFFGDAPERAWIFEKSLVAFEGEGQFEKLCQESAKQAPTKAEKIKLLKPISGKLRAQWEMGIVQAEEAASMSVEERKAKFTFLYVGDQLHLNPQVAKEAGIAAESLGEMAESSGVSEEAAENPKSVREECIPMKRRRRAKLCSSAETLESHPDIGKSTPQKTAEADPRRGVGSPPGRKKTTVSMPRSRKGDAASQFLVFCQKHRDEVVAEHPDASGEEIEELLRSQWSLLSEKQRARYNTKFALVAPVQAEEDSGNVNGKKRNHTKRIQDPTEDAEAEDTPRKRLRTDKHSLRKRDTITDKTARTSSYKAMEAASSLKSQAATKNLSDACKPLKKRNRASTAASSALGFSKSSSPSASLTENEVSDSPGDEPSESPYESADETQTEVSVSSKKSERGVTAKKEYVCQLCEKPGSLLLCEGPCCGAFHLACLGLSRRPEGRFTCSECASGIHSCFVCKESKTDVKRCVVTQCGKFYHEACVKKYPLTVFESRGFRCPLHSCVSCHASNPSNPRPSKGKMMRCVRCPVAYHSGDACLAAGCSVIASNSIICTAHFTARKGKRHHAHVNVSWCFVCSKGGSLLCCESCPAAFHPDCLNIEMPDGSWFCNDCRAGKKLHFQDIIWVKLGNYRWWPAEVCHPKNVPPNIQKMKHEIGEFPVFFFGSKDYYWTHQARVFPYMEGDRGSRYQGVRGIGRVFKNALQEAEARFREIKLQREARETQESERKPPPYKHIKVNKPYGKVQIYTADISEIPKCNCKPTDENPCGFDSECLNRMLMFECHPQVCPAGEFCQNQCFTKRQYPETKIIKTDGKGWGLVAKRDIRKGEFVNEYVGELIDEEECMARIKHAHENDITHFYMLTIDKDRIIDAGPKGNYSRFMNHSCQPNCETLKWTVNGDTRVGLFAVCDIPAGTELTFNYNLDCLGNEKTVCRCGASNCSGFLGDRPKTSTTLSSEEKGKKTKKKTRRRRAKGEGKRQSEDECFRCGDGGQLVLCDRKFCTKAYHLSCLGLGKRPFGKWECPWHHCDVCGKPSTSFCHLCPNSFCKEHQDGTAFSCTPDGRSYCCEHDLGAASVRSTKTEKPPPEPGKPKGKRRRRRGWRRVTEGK
# PfHsp90 yeast 2: inhibits growth of yeast expressing Plasmodium falciparum Hsp90; actives 0.32% (n = 310,000); AID 504621; inhibition, % at 9.4 µM; S. cerevisiae expressing PfHsp90, BacTiter-Glo ATP, 48 h; yeast lacking PDR1 and PDR3 efflux regulators;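 active = every replicate shows inhibition above about 80%, whatever the replicate mean, limit read from the data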;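 also: 0% = DMSO neutral controls and 100% = 20 µM radicicol positive controls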
# Glyco luc inh: N-linked glycosylation inhibition; D54 ERlucT glycosylation luciferase reporter, 24 h; percent of 100 nM tunicamycin response; reporter increase, % at 12.5 µM; actives 0.23% (n = 360,000);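 active = mean luciferase reporter signal, scaled so untreated is 0 and the glycosylation-blocking control 100, at or above a set limit in every replicate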;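 also: luciferase carries N-glycosylation sites so blocking glycosylation raises the light; 0% = median of neutral control wells and 100% = median of 100 nM tunicamycin wells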
# TRPM1 prom inh: reduces MITF-dependent TRPM1 promoter luciferase signal; actives 0.83% (n = 330,000); SK-MEL-5 TRPM1 promoter luciferase, 24 h; inhibition, % at 12.5 µM;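 active = mean inhibition across replicates of 60% or more, whatever share of single replicates reaches that level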
# MITF TRPM1 HTS: MITF TRPM1 promoter activation in melanoma cells; AID 588334; SK-MEL-5 TRPM1-promoter luciferase, 24 h; % of positive control, neutral wells = 0; actives 0.75% (n = 300,000); activation, % at 12.5 µM;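 active = mean activation of at least 80% with every replicate also reaching 80%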;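 also: 0% = neutral control wells and 100% = parthenolide positive control wells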
# Alpha artifact: interferes with AlphaScreen signal, flagging NSD2 false positives; shares compounds with NSD2 HMT inh; AlphaScreen artifact counterscreen, preloaded methylated H4 peptide; AC35, µM (top dose mostly 10 µM), for inactives: top-dose activity change, negative = signal loss; actives 9.4% (n = 1,500); call rule not given here
# Active calls of the source: *; / = no result shown.
SMILES,Wnt bcat act,NSD2 HMT inh,PfHsp90 yeast 2,Glyco luc inh,TRPM1 prom inh,MITF TRPM1 HTS,Alpha artifact
COc1cc(C(=O)Oc2cccc(/C=N/NC(=O)c3cccnc3)c2)cc(OC)c1OC,-2,98*,2,19,18,-18,-1%
CSc1ccccc1NC(=O)CN(C)C(=O)COc1ncnc2ccccc12,-2,56*,-6,-1,-7,8,1%
O=C(c1ccccc1OCc1ccccc1Br)N1CCN(c2ncccn2)CC1,/,99*,/,-6,-9,9,-5%
COc1ccc(NC(=O)CN(C)S(=O)(=O)c2ccc(C)cc2)c([N+](=O)[O-])c1,0,67*,-9,0,8,-4,-4%
Cc1ccc(C(=O)C2CCN(CC(=O)N3CCOCC3)CC2)cc1,/,2,/,/,/,/,/
C[C@@H]1CNC(=O)c2c(C(=O)N(C)Cc3ccccc3)ncn21,3,/,/,/,/,/,/
COc1cc(/C=C2\C(=O)N(c3cccc(C(=O)O)c3)N=C2C)ccc1OCc1ccccc1,11,19,/,1,/,/,/
CCN1CC2CCCC3(C1)C(=O)NC1(CCCCC1)N=C23 (stereo unspecified),-6,56*,-17,-1,8,-5,-4%
CN(C)c1cccc2c(S(=O)(=O)Nc3ccccn3)cccc12,1,58*,-36,1,10,/,-3%
O=C(NC(=S)NN1CCOCC1)c1cc(Br)ccc1Cl,1,0,1,-1,-2,3,/
O=C(C[C@@H]1C/C=C\C[C@H](Cc2ccc(F)cc2)C(=O)OC[C@@H](Cc2c[nH]c3ccccc23)NC1=O)NCCO,0,/,-19,-2,-2,4,/
Cc1cc(C)n(CCC(=O)N2CCN(S(=O)(=O)c3ccccc3)CC2)n1,-3,54*,-14,0,0,4,0%
COc1ccc(NC(=O)Nc2ccc(OC)cc2)cc1,/,-1,-5,2,-53,62,/
CC(C)(C)c1cc[n+](C2=C([O-])c3ccccc3C(=O)/C2=N\S(=O)(=O)c2cccs2)cc1,-5,62*,/,-20,/,/,-6%
O=C(c1cc2ccccc2o1)N1CCCC1,0,-2,0,-2,-7,10,/
Cc1oc2c(c1C(=O)c1ccccc1)C(=O)C(=O)c1ccccc1-2,/,50*,/,-15,-15,15,-18%
Cc1occc1-c1nnc(SCC(=O)Nc2ccc3ncccc3c2)n1-c1ccccc1,/,-3,/,/,/,/,/
O=C(Nc1ccccc1N1CCCCC1)c1ccc(F)cc1,/,-5,2,0,-7,0,/
Cc1ccc(C#N)c(SCc2ccccc2F)n1,-1,60*,/,-4,/,/,-1%
COc1cc(CC(=O)NCC2COc3ccccc3O2)cc(OC)c1OC (stereo unspecified),-1,54*,0,2,4,-2,-3%
Cc1cc(/C=C\c2nc(O)c([N+](=O)[O-])c(=O)[nH]2)c(C)n1-c1ccccc1,0,62*,1,0,5,1,-8%
O=C(CSc1nnc2ccccn12)NNC(=O)c1ccc([N+](=O)[O-])cc1,2,86*,-10,-1,6,-4,-4%
CCC(=O)N(Cc1cc2ccccc2[nH]c1=O)C(C)C,/,9,-21,-1,1,2,/
CCOc1ccc(NC(=O)CSc2nc3ccccc3c(=O)n2CCCC(=O)N2CCCC2)cc1,-2,118*,-1,0,8,/,3%
CCOc1ccc(NC2=C(OC)C(=O)c3ccccc3C2=O)cc1,-9,53*,4,-5,31,-29,3.7µM*
COc1ccc(-c2cc(C(=O)N3CCN(c4ncccn4)CC3)c3ccccc3n2)c(OC)c1,-2,-1,-16,-1,-2,1,/
CC(=O)Oc1ccc(C(=O)Cc2ccc3ccccc3n2)c(O)c1C,-4,-4,-5,-6,-52,54,/
CCn1c(SC(=O)NC2CCCCC2)nnc1-c1cccs1,/,59*,-90,10,50,-49,-1%
O=C(NC(c1ccc(Cl)cc1)c1cc(Cl)c2cccnc2c1O)c1cccnc1 (stereo unspecified),3,63*,102*,-12,41,-41,-4%

# Screening data: PubChem BioAssay, Broad Institute
